# Test results: the supplement of paper PMC10105736
# Values without a mark were called inactive.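 Rule for the calls: active = MAPPIT score above the 99th percentile of random reference set scores in the same batch; inactive = at or below it.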
# B1: Adi1 (protein)
# chain: MVQVWYMDTEETDQRLEHHRNPPAYLELDDLYQKTGVEYFKINADEYQSDNTLTELRAKRGYTYDDEITCSEKCLPDYANKLKAFFTEHLHTDEEIRLILEGSGYFDVRDNEDNWLRIKVVKGDLIIIPAGIYHRFTLDTNNFIRTRRYFVGEPVWAPHNRPADEMDCRKSYIKHQSENFVQFNKV
# B2: CG11899 (protein)
# chain: MVINFAAGPAKLPEEVLKEVQENLVNCNGSGISVMEMSHRSSNYAKIHDATISDLRELLNVPSNYKILLMQGGGTGQFAAVALNLIGKTGTADYVITGSWSAKAAKEAAQYGTVNAVLPKLAKYTTVPRQETWKLDPNASYVYYCDNETVEGVEFDFVPEVPAGVPLVADMSSNFLSRPFDVSKFGVIYAGAQKNIGPAGTTVIIVRDDLIGKHLKITPSILNFEQMDKNNSLLNTPPTFGIYVMGLVFKWIKRNGGVAGMAKLAAAKSKLIYDTINQSNGFYYCPVDVNVRSRMNVPFRIGSASGDDALEKEFLSKAEAEGMIQLKGHRSVGGIRASLYNAVTLAETQQLANLMLAFYKNNKN
# B3: Pka-R2 (protein)
# chain: MSSDSSRRIQVPEELKEVLLQFSISFLVEQPPDVIDYAVEYFTKLQSERPSVSHTDQSTDDQLSVNSQDADAEPPVMASSRRKSVFAEAYDPEADDDDDGATAVFPKTDEQRARLVESVKNVLLFRSLEKEQMNQVLDAMFERKVQPGDFIIRQGDDGDNFYVIESGVYKVYINDKHINTYNHTGLFGELALLYNMPRAATVQAETSGLLWAMDRQTFRRILLKSAFRKRKMYEELLNSVPMLKALQNYERMNLADALVSKSYDNGERIIKQGDAADGMYFIEEGTVSVRMDQDDAEVEISQLGKGQYFGELALVTHRPRAASVYATGGVVKLAFLDVKAFERLLGPCMDIMKRNIDDYESQLVKIFGSKNNITDTR
# B4: rush (protein)
# chain: MVDRLVNSEANTRRIASVENCFGSSGVPLAMQGRVLVGEGVLTKMCRKRPKSRQFFLFNDILVYGNIVIGKKKYNKQHIMPLEEVSLESIADNQTYRNGWYIRTTTKSFVVFAATSTEKQEWMAHINKCVEDLLRKSGKKPVENHAAVWVPDTDASVCMHCKKTQFTFIQRRHHCRNCGAVVCAGCSAKKFLLPQQSTKALRVCDACYERLKHVPSSLGSGEDSAAATGAASGNKLNTTAGDSSNDEDSDEETASPGGESHDEPRFYGDNSVLSAVEDSSTITSPSSATTGSLEAPQVTPSVQSSPAAVATTGSHC
# B5: ord (protein)
# chain: MYGETTLNKNHVIKFIKLKINNCLGCDEVEINFSKADNVHIIIYSLVTDMAKDLPAVTPVAQAILLLCSLTYPDSDSLETIPQLKIGKGSVSMSFKVYPVNKEEETEPESESDLDEGPSTSKQALERMVQRAERKAKEASTRNVHSKGIYVNVERRFDMYFALDTVSYYINGGKRQSCPLPEFHAKFFVRPQHSINLLRQLHEKCSGNWLKVIQSDGDGDAFKKFKDPDSPFETFVKLFESNPIKPNDMMGKLAKTCLHVNEAVRLTEREFILEVFNQVRHIFEYITAQEYTVWFLVPCLGDKDQLRSKTLEDFDLTKVRTSIRRAGDTSNIWWDHTDHNIKDILLVAFQLDLATHVNQSVLVISHLETLAEFSTMQYVTAFFMNDFYAKKNTEPKWICHRYLERIIDVALFLGVIVIIEYPSAFTLLQEGRHLIKCFQKENADSSRTSQWEIFEDVVKENESDLEFLKEAVGKVQQNV
# B6: Vm32E (protein)
# chain: MQIVALTLVAFVAIAGASCPYAAPAPAYSAPAASSGYPAPPCPTNYLFSCQPNLAPAPCAQEAPAYGSAGAYTEQVPHYVGSPNREQLQQFHQRIGMAALMEELRGLGQGIQGQQY
# B7: CG12096 (protein)
# chain: MEMEDNWWVTKLKALESKPQRLDALTAMNSAIAKEAALPRQIIERLLTTDQLYDCANPAADSHVPKDQAVDVTLELLCHCLDQLAMDTADEQLSSLLRRGLTHSNPALRAQVLASLFKKLLRQLTVGQVLTLPNNELIFLILDELKQPDTQSTSLAINILSIVLPQRISNADVQAKLVQLLKQNEIVRCRAYELAVVLAKKSATLLSDVTFILDAALSELDNDDVLLQASVMELLVPLAEQNHGLSYMERRRVLDIISYRVQRVEEHPLDALLVPSIMKFFGKISVYQPLKIIGGYPHMLACLFMQLQSEDESILPTAMDTLANLATTPQGKILLNMHFSGAMEKSFKKYGSHTKKLSAHIKKRLLNSLDVIYDFKTPPATEIINIGKNWYECFAGGAHANIIMDLINTPFPDLQMAALSFLKTICKYNWGIVALKNTGGAVEFLLSRQKDLHRDIKYMKWQIMEILSASAEFSPTETIRFTAYVNEGPYHVQADLDVATEPQGNA
# B8: Pep (protein)
# chain: MVSVKVNGNPQNRLVNNAKVNGNMAFRGNQNRNRNFGGGNNNYGGPMGANRMGGMNMSPWESQNPGGGQFGNNMRQGGGQMNAQAINLANNLLNNLFRNQNPPSLLDLPRGGGGMGNRNQRGGPMVSRGGGAGNRLNNRRGQGGGFQNRGATGSGPKPPPKQGGGGIRKQNAFDRAKKLLAKNANQNKKKEPTPGEKKIESPTKESPYASVPNDMFYCHLCKKHMWDANSFENHIKGRTHLMMREGIEESYRLKANMIRQEAKIAEQLKSIEFDRLKRMGKSKQRQLDYCTMCDLNFHGHISTHRKSEGHLQLKKFLHPKCIECNKEFATRIDYDTHLLSAEHLKKAAENNTKVGERKRQTLPISTEEEETRDLRLPQKRKKKPVKKEGEAADGEAKKEGAGDGEGAEGDEAEGEEAKEGEEAADETKEGDELNESQEEEEVALPVDPEDCILDFNDGDEIPSEVDTRLPKYNWQRAVGPGLISKLECYECSVCSKFFDTEVTAEIHSRTATHHRNFLKFINEKSSDTKIAQKRAAAALEENERKKRKVEEAEAPAAEGAAEETTEGAEGELYDPSEATGDDEDVEMVDDNAEGEGEGEGDEEAEAEVEEDGAGQDNGEEEMEAQEEEGQEGEQEPEPEPAPVQTPAPAEPAPPAKTPAKTPTKAAAPAAVASPAAAATSADASPSPAKKATPARAAAGAKATPQRQRARGRYNRY
# B9: mts (protein)
# chain: MEDKATTKDLDQWIEQLNECNQLTETQVRTLCDKAKEILSKESNVQEVKCPVTVCGDVHGQFHDLMELFRIGGKSPDTNYLFMGDYVDRGYYSVETVTLLVALKVRYRERITILRGNHESRQITQVYGFYDECLRKYGNANVWKYFTDLFDYLPLTALVDGQIFCLHGGLSPSIDSLDHIRALDRLQEVPHEGPMCDLLWSDPDDRGGWGISPRGAGYTFGQDISETFNNTNGLTLVSRAHQLVMEGYNWCHDRNVVTIFSAPNYCYRCGNQAALMELDDSLKFSFLQFDPAPRRGEPHVTRRTPDYFL
# B10: CG32486 (protein)
# chain: MSVESSSSAVQQPPSSSNLPLLGDNQAVATTSSASSASSSSTSSSSSSVGGGNVVGVPLDTQGSGEPPAKKQLLDGGGGGATSSSGSSLLSSAAAASGMHEKLAHRISNALCCAVCLDLPKTAMYQCQMGHLMCAACFTHLLADGRLRDQIATCPNCRVEISKSTASRNLAVEKAASELPSECQFCNKEFPYKSLERHEQHECQERPTKCKYHRIGCQWRGPYHETNEHERNCLHPQKSGYEVMAALEAHDDRIKEEKKMFNTLIDLLSYEKIIFNDLQMKPYRTDEYVHKLFYETARFSAFNQQWVVKARINNSQRDPHQSNERTITYQLILKTKTSTPMSIHFFALKGPFSDMKVSTQIYKHEFTETSTESEYYVLPLPDGVGGSGSSECNRMLANKGINFRLLMFLLNK
# B11: SmD2 (protein)
# chain: MALVKPKSELTPEELARQEEEEFNTGPLSVLTQSVKNNTQVLINCRNNKKLLGRVKAFDRHCNMVLENVKEMWTELPRTGKGKKKVKPVNKDRFISKMFLRGDSVILVLRNPLATAAGK
# B12: mRpL24 (protein)
# chain: MRLTQYLASKLKNFSNLPKEYIERSKKQVYWQTPKEINYLPRTVERKRFRYTTNRSWTGQFRQQNMPGTVRRKVLVEPIEDWSFFRGDRIEVLVGKDKGKQGIVTQVIPERNWVIVEGLNWHYRKVGGEKEFPGIIIKSEAPLHVTKDIRLVDPSDLQGTDFEWRFTEEGEKVRVSLRSGRIIPIPETNNQTHDYKTPNAYIEREKDTPGAVVGEITFQPKLSTFEMDIMEEMGIKEERTPVKSYWY
# B13: Cog8 (protein)
# chain: MDFPDKMDLENERVLKLIFPDGVPDNLRGNPELDNYLAKLGTCKVEQLKKEQTRLAEEARTILEQTQDLAISNYRTFITTAENSRSIFSEFLRSEQQLDTLVSKLPDLSVQCERFLQDSAELNEQRRLNSITLQKNAQLLEVLELPQLMERCIREGRYEEALELAAYATRLGQHQGHIPVVTSIVRSVEALWHNMLVQLVAQLRTDLQLPKCLQIVGYLRRMQAFGDNELRLKFLQARDAWLTSCLEAIPTADAQQHLSKTIEITRINLFNIITQYRAIFPEDEGTLKTQSSLRPLQGVSCNGDRLFQAWLHNKISDFLQTLERDLQLGVGSVETVLGQCMYFGLSFSRVGADFRALMAPIFVGVIRRRFESSVEQVDEQFERELERFTLINKVALHSHARKQVDPEQESYAPPEALLDFYPLAALCNGYLSALNELRLCAPLALATDVTRCLQHSLQQAAQRVLAFYRQEQQAFAGSEREAFVRLCSCLAYDLVPYIQRCIHGVFPPQSLTVHLGISLLQLEQQQLTYLQQTRILEPLKHLLPTKALVQPQDKVMEAKPSAGVPVTAEG
# B14: alien (protein)
# chain: MSDNDDDFMCDDDEDYGLEYSEDSNSEPDVDLENQYYNSKALKEEEPKAALASFQKVLDLENGEKGEWGFKALKQMIKINFRLCNYDEMMVRYKQLLTYIKSAVTRNHSEKSINSILDYISTSKNMALLQNFYETTLDALRDAKNDRLWFKTNTKLGKLYFDRSDFTKLQKILKQLHQSCQTDDGEDDLKKGTQLLEIYALEIQMYTVQKNNKKLKALYEQSLHIKSAIPHPLIMGVIRECGGKMHLREGEFEKAHTDFFEAFKNYDESGSPRRTTCLKYLVLANMLMKSGINPFDSQEAKPYKNDPEILAMTNLVNSYQNNDINEFETILRQHRSNIMADQFIREHIEDLLRNIRTQVLIKLIRPYKNIAIPFIANALNIEPAEVESLLVSCILDDTIKGRIDQVNQVLQLDKINSSASRYNALEKWSNQIQSLQFAVVQKMA
# B15: CG7137 (protein)
# chain: MKPFEVPPWEEGADIIEFEPVNPSGNGVAAKKKPKKKKPKKKKAAVPNENLNVNKAAEKFTYRQGRGPLAPPQDSSDDDYEDVEDGIRAMHKVKSGRIEKQRPPTQATKGGKKELKLKPELAQAALEAMEATSSTTPAANSLASKLQSELLGGRFRYINEQLYSTTSRKAEALFRKDSSAFEAYHAGYRQQVEKWPINPLNRIIKTIKKIPKTAIIGDFGCGEGKLAQSVPNKVYSMDLVAARSDIIACNITDTPLQARTLDVAVYCLSLMGTDLNEFFLEANRVLKLHGTVYIAEIQSRFQDVREFVRCLNACGFDLNKKDVAVNYFYFFQFKKMRHVPKNTKMKAFSLKPCLYRKR
# Legend:
# Experiment in all cases: MAPPIT interaction score (arbitrary units); higher = stronger binary interaction signal, active = hit call of the paper
# [1] = target: Sfp84E; conditions: pair source set: RRS
# [2] = target: alc; conditions: MAPPIT configuration: N-N; pair source set: Lit-BS-16
# [3] = target: robl62A; conditions: MAPPIT configuration: N-N; pair source set: RRS
# [4] = target: SelR; conditions: MAPPIT configuration: N-N; pair source set: Curagen_high_conf
# [5] = target: Shmt; conditions: MAPPIT configuration: N-N; pair source set: Curagen_high_conf
# [6] = target: Rtnl1; conditions: MAPPIT configuration: N-N; pair source set: screen_2
# [7] = target: Sce; conditions: MAPPIT configuration: N-C; pair source set: Lit-BM-16
# [8] = target: RpS5a; conditions: MAPPIT configuration: N-N; pair source set: Curagen_high_conf
# [9] = target: Rpt2; conditions: MAPPIT configuration: N-N; pair source set: screen_1
# [10] = target: Sid; conditions: MAPPIT configuration: N-N; pair source set: Curagen_high_conf
# [11] = target: Xbp1; conditions: MAPPIT configuration: N-N; pair source set: Curagen_low_conf
# [12] = target: RpS3; conditions: MAPPIT configuration: N-N; pair source set: Curagen_low_conf
# [13] = target: msl-3; conditions: MAPPIT configuration: N-N; pair source set: DPIM
# [14] = target: ScpX; conditions: MAPPIT configuration: N-N; pair source set: Curagen_high_conf
# [15] = substrate: SNCF; conditions: MAPPIT configuration: N-N; pair source set: DPIM
# [16] = target: Sarm; conditions: MAPPIT configuration: N-N; pair source set: Curagen_low_conf
# [17] = target: RpS29; conditions: pair source set: RRS
# [18] = target: Rpn6; conditions: pair source set: Lit-BM-16
# [19] = target: Sas10; conditions: MAPPIT configuration: N-N; pair source set: Finley_Y2H
# [20] = target: grau; conditions: MAPPIT configuration: N-N; pair source set: Lit-BM-16
# 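Note: HEK293T cells with Epo stimulation, STAT-responsive firefly luciferase reporter, fold induction versus unstimulated cells divided by the larger fold induction of two negative controls lacking either bait or prey.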
binder,measurement,setting,value
B1,MAPPIT interaction score,[1]; MAPPIT configuration: N-C,0.249
same,MAPPIT interaction score,[1]; MAPPIT configuration: N-N,0.123
same,MAPPIT interaction score,[2],0.0614
same,MAPPIT interaction score,[3],2.17
B2,MAPPIT interaction score,[4],0.998
B3,MAPPIT interaction score,[5],0.452
B4,MAPPIT interaction score,[6],-0.205
B5,MAPPIT interaction score,[7],2.19
B6,MAPPIT interaction score,[8],0.177
B7,MAPPIT interaction score,[9],5.01 (active)
B8,MAPPIT interaction score,[10],-0.865
same,MAPPIT interaction score,[11],-0.182
B9,MAPPIT interaction score,[12],0.284
same,MAPPIT interaction score,[13],1.55
B10,MAPPIT interaction score,[14],4.53 (active)
B11,MAPPIT interaction score,[15],0.49
B12,MAPPIT interaction score,[16],0.785
B13,MAPPIT interaction score,[17]; MAPPIT configuration: N-C,0.627
same,MAPPIT interaction score,[17]; MAPPIT configuration: N-N,-0.265
B14,MAPPIT interaction score,[18]; MAPPIT configuration: N-C,4.99 (active)
same,MAPPIT interaction score,[18]; MAPPIT configuration: N-N,0.207
B15,MAPPIT interaction score,[19],0.356
same,MAPPIT interaction score,[20],0.26
